Source: PubChem BioAssay (Tox21)
Results filed as inconclusive are left out. Activity calls are given as the source filed them. The call rests on the fitted dose curve.

Legend:
[1] = target: Acetylcholinesterase (Homo sapiens) (UniProt P22303); assay: Acetylcholinesterase (AChE) small molecule antagonists: colormetric cell-based qHTS assay (AID 1347395); further: nearly all actives have a fitted effect of over 30% in size
Method in brief: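 SH-SY5Y cells; cpd 30 min 37 C; + DTNB/acetylthiocholine, 90 min 37 C; colorimetric thiocholine read; qHTS.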

[2] = target: Acetylcholinesterase (Homo sapiens) (UniProt P22303); assay: Acetylcholinesterase (AChE) small molecule antagonists: enzyme-based qHTS assay (AID 1347397); conditions: Potency: AChE enzyme activity inhibition; outcome: AChE enzyme activity inhibition; further: nearly all actives have a fitted effect of over 55% in size
Method in brief: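 Tox21 library chemicals are tested in qHTS format against recombinant human AChE. The enzyme, dispensed at 50 mU/mL, sits with compound for 30 min at room temperature. A DTNB–acetylthiocholine cocktail follows, and colour is read after 10 min.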

[3] = target: Acetylcholinesterase (Homo sapiens) (UniProt P22303); assay: Acetylcholinesterase (AChE) small molecule antagonists: fluorescence cell-based qHTS assay (AID 1347398); conditions: Potency: AChE activity; outcome: AChE activity; further: nearly all actives have a fitted effect of over 50% in size
Method in brief: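 Cellular AChE inhibition: SH-SY5Y cells treated with test chemical for 30 min at 37 C, then acetylthiocholine hydrolysis followed over 40 min at room temperature via thiocholine-reactive Thiolite Green fluorescence (490/520 nm).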

[4] = target: Acetylcholinesterase (Homo sapiens) (UniProt P22303); assay: Acetylcholinesterase (AChE) small molecule antagonists: enzyme-based qHTS assay with human liver microsomes (AID 1347399); conditions: Potency: qHTS inhibition; outcome: qHTS inhibition; further: nearly all actives have a fitted effect of over 60% in size
Method in brief: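 Recombinant human AChE (50 mU/mL in the enzyme mix) and human liver microsomes (0.25 mg/mL final) were preincubated with compound and NADPH (0.25 mg/mL final) for 30 min at 37 C. Acetylthiocholine/DTNB was then added; thiocholine was read colorimetrically after 10 min at room temperature.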

Measured: Potency

Sequence of Acetylcholinesterase (Homo sapiens) (P22303 whole entry, looked up): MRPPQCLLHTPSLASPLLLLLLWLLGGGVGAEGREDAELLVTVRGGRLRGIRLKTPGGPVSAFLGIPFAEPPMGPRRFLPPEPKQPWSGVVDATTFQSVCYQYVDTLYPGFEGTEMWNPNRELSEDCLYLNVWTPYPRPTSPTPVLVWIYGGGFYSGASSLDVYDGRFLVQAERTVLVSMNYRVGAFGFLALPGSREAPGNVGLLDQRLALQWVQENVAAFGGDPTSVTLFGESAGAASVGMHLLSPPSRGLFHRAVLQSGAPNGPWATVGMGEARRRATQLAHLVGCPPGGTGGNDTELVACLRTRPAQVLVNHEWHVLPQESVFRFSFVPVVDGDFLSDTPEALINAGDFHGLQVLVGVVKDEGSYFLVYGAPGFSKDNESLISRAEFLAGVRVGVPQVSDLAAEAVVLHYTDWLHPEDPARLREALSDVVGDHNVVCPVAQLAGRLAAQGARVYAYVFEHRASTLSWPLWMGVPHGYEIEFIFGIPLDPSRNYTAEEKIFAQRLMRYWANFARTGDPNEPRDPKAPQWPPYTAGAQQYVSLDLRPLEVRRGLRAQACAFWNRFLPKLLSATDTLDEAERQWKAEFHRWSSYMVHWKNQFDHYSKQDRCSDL

c1ccc(CN(Cc2ccccc2)Cc2ccccc2)cc1
inactive: all assays above

CNCCCC1c2ccccc2C=Cc2ccccc21
inactive: all assays above

CC(=O)S[C@@H]1CC2=CC(=O)CC[C@]2(C)[C@H]2CC[C@@]3(C)[C@@H](CC[C@@]34CCC(=O)O4)[C@H]12
inactive: all assays above

CCOC(=O)C(C)O (stereo not given)
inactive: all assays above

CO[Si](CCCNc1ccccc1)(OC)OC
inactive: all assays above

CC(C)(C)C1CCCCC1=O (stereo not given)
inactive: all assays above

CCN(CC)CCNC(C(=O)OCCC(C)C)c1ccccc1 (stereo not given)
inactive: all assays above

O=C(O)C1CCC1
inactive: all assays above

Cc1ccc(C(C)NC(=O)[C@@H](NC(=O)OC(C)C)C(C)C)cc1 (stereo not given in full)
inactive: all assays above

Nc1ccccc1S(=O)(=O)c1ccccc1
inactive: all assays above

C=CC(=O)[O-].C=CC(=O)[O-].[Zn+2]
inactive: all assays above

Nc1ncnc2c1ncn2Cc1c(F)cccc1Cl
inactive: all assays above

CCOc1ccccc1N
inactive: all assays above

C=COCCOCCOCCOC=C
inactive: all assays above

CN(C)C(=O)Nc1ccccc1
inactive: all assays above

OCCC(O)CO (stereo not given)
inactive: all assays above

C/C=C/C=C/COC(=O)C(C)C
inactive: all assays above

O=c1[nH]ncc2ccccc12
inactive: all assays above

CCC=CC#N
inactive: all assays above

O=[N+]([O-])c1ccc2[nH]ncc2c1
inactive: all assays above

CCCCOCCOC(=O)CCCCCCCCC(=O)OCCOCCCC
inactive: all assays above

CC(C)(C)c1nnc(NS(=O)(=O)c2ccc(N)cc2)s1
inactive: all assays above

CC(=O)c1ccc2c(c1)CCCC2
inactive: all assays above

CCOC(=O)c1cnc2c(cnn2CC)c1NN=C(C)C
inactive: all assays above

Sc1nc2ccccc2s1
inactive: all assays above

O=c1[nH][nH]c(=O)c2cc([N+](=O)[O-])ccc12
inactive: all assays above

OCCNCc1ccccc1
inactive: all assays above

CC(=O)OC(C)C[N+](C)(C)C (stereo not given)
inactive: all assays above

Nc1nc(N)nc(-c2cc(Cl)ccc2Cl)n1
inactive: all assays above

COCCOCCOCCOCCOC
inactive: all assays above

Cc1ccc(N/N=c2\c(=O)cc/c(=N\Nc3ccc(S(=O)(=O)O)cc3)c2=O)c(C)c1
inactive: all assays above

NCc1ccccc1
inactive: all assays above

O=C(O)CCCCCCCCCCCBr
inactive: all assays above

Nc1ccc2c(S(=O)(=O)O)cccc2c1S(=O)(=O)O
inactive: all assays above

Nc1cnn([C@@H]2O[C@H](CO)[C@@H](O)[C@H]2O)c(=O)n1
inactive: all assays above

COC(=O)c1cc(Cl)cc(Cl)c1
inactive: all assays above

CC[C@@H]1C[C@H](N(Cc2cc(C(F)(F)F)cc(C(F)(F)F)c2)C(C)=O)c2cc(C(F)(F)F)ccc2N1C(=O)OC(C)C
inactive: all assays above

C=CCOc1ccccc1OCC(O)CNC(C)C (stereo not given)
inactive: all assays above

O=C(/C=C/c1ccccc1)OC/C=C/c1ccccc1
inactive: all assays above

Cc1onc(-c2ccccc2)c1-c1ccc(S(N)(=O)=O)cc1
inactive: all assays above

C=COCC1CCC(COC=C)CC1 (stereo not given)
inactive: all assays above

CCNC(=O)C(C)OC(=O)Nc1ccccc1 (stereo not given)
inactive: all assays above

[Cl][Eu]([Cl])[Cl]
inactive: all assays above

NC(=O)c1ccccc1
inactive: all assays above

Nc1nc(-c2ccccc2)c(Br)c(=O)[nH]1
inactive: all assays above
